Shown are actives, neighbours in structure and some others; about 8% of the full set was active somewhere.
HCMV antiviral = human cytomegalovirus inhibition; HFF cells, HCMV-luciferase reporter, 72 h; active compounds read low; activity change, negative = inhibition, % at 57.5 µM; hit rate 4.5% among 410,000; AID 1259415; in the data active = activity change below about -60%; inconclusive = no clear call, values can overlap the other calls; inactive = above about -39%; also: % is scaled to controls: 0 for no effect and ±100 for the full control effect
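After 16 h attachment at 37C, HFF cells received test compound and HCMV-luciferase (1 PFU/cell); reporter luminescence read 72 h later, data normalized against buffer-only and known inhibitor Salinomycin.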
Marburg entry inh = Marburg virus entry inhibition. Marburg virus pseudotyped entry inhibition, cell reporter. Potency, µM (titrated, usually from 37.8 µM), without a hit: top-dose activity change, negative = inhibition, usual class: inhibitors. hit rate 1.8% among 300,000; calls by dose curve; tested in HEK293 cells; also: potency is read from the fitted curve at half-maximal effect; % is scaled to controls: 0 for no effect and ±100 for the full control effect
SARS PLP yeast = SARS-CoV PLP inhibition in yeast | S. cerevisiae expressing SARS-CoV PLpro, growth rescue | Potency, µM (titrated, usually from 32.9 µM), for inactives: at the highest dose activity, positive = growth rescue, actives largely listed as activators | hit rate 0.19% among 330,000 | AID 485353; calls by dose curve; also: potency is read from the fitted curve at half-maximal effect; 0% is about no effect; nearly all actives have a fitted effect of over 55% in size
LASV entry inh = inhibitors of Lassa virus binding or cell entry; Lassa virus pseudotype entry inhibition, cell reporter; Potency, µM (highest dose often 37.9 µM), without a hit: at the top dose activity change, negative = inhibition, hits mostly inhibitors; hit rate 1.2% among 300,000; AID 540256; calls by dose curve; tested in HEK293 cells; also: potency is read from the fitted curve at half-maximal effect; % is scaled to controls: 0 for no effect and ±100 for the full control effect; nearly all actives have a fitted effect of over 50% in size
FMDV inh = antivirals against foot and mouth disease virus; Potency, µM (titrated, usually from 57.9 µM), for inactives: top-dose activity change, negative = inhibition, hits mostly inhibitors; FMDV antiviral cell-based qHTS; hit rate 1.2% among 410,000; calls by dose curve; tested in HEK293T cells; also: read-out not given here; potency is read from the fitted curve at half-maximal effect; % is scaled to controls: 0 for no effect and ±100 for the full control effect; nearly all actives have a fitted effect of over 45% in size
HCV inhibitor = blocks hepatitis C virus. Huh7.5.1 HCVcc-Cre infection, luciferase reporter, 44 h. hit rate 3.4% among 340,000. Potency, µM (top dose mostly 41.8 µM), for the others: top-dose activity change, negative = inhibition, hits mostly inhibitors; active = well fitted inhibition curve with a large enough effect; inconclusive = small, poorly fitted or top-dose-only effect, or another doubt; inactive = no such curve, though single readings can be large or run the other way; also: potency is read from the fitted curve at half-maximal effect; % is scaled to controls: 0 for no effect and ±100 for the full control effect
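After 44 h co-culture of compound, cells and HCVcc-Cre (~0.5 moi), substrate is added for 15 min at room temperature and luciferase measured over 15 sec. Cells were seeded at 1,000/well and pre-cultured 4 h.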
The depositor's hits bear a star; ? = inconclusive; . = no result given; ! = not active in a repeat; [ ] = another dose, or the depositor's remark.

SMILES | HCMV antiviral | Marburg entry inh | SARS PLP yeast | LASV entry inh | FMDV inh | HCV inhibitor
COc1ccc(S(=O)(=O)NCc2ccc3c(c2)CCN3C(C)=O)cc1OC | -8.1 | . | . | ? | -5.8% | .
COc1ccc(N(C)C(=O)c2oc(=O)c3ccccc3c2-c2ccc(C)cc2)c(OC)c1 | -11.3 | -29.8%[46.1 µM] | -2.4% | ? | ? | 10µM*
O=c1cc(CN2CCCC2)c2c(ccc3ccccc32)o1 | 3.8 | . | . | 4.6%[46.1 µM] | -10.9% | .
O=C1CC(NS(=O)(=O)c2ccccc2)CN1c1ccc2c(c1)OCCO2 (stereo not drawn) | 6.3 | 10.2% | 3.8% | -7.9% | 0.8% | -11.6%[8.37 µM]
Cc1cc(C)cc(CO[C@H]2C=C[C@@H](c3ccccc3)O[C@H]2CO)c1 | . | -24.4%[14.2 µM] | . | . | . | .
Cc1ccc(-c2csc(Nc3ccccn3)n2)cc1 | -8.4 | 2µM* | 4.0% | ? | -62.3% | -25.5%
COc1ccc(C2(C)NC(=O)N(CC(=O)NCc3ccccc3)C2=O)cc1OC (stereo not drawn) | 22.9 | 1.8% | 0.7% | ? | -4.5% | -17.3%
CC(C)(C)c1ccc(C(=O)NC(=S)Nc2nc3c(s2)CCCC3)cc1 | -76.0* | 1.26µM* | 12.0% | ? | ? | ?
COCCNC(=O)C(c1ccccc1F)N(C(=O)C(=O)NC1CCCC1)C1CCCCC1 (stereo not drawn) | -80.4* | -16.2%[46.1 µM] | -0.8% | ? | -0.5% | ?
Cc1cc(NC(=O)CSc2nc(C3CCCCC3)nc3ccccc23)no1 | -76.3* | -20.8% | 5.1% | -15.0% | ? | -8.9%
COc1ccc(-c2cc(N3C(=O)Nc4ccccc4N3O)n[nH]2)cc1OC | 14.1 | -0.9% | 11.6% | ? | 8.6% | 38.5%
O=C(Nc1cccnc1)c1ccc(NC(=O)c2ccco2)cc1 | -102.9* | -12.5%[46.1 µM] | 3.1% | 0.0% | -4.5% | 5.3%
CC(C)N(C(=O)[C@H]1C[C@H](CC(=O)NCCCN(C)C)C(=O)N2CCc3c([nH]c4cc(CCC(=O)N(C)C)ccc34)[C@]12C)C(C)C | -14.3 | . | 0.3% | . | -5.4% | 0.316µM*
Cc1ccc(CNC(=O)C2CCC(CNc3nc(=S)[nH]c4ccccc34)CC2)cc1 (stereo not drawn) | -17.2 | 3.55µM* | 2.3% | -13.5% | -24.4% | ?
O=C(CSc1nc(C2CC2)nc2ccccc12)Nc1ccccc1 | -35.7 | ? | -1.5% | -5.2%[46.1 µM] | -20.5% | ?
C=CCNC(=O)C1CCN(c2nc(C)cc(-c3ccccc3)n2)CC1 | 49.9 | 6.8% | -1.6% | ? | 37.8% | 2.82µM*
C=CCn1c(C)cc(C(=O)COc2ccc(N(C)S(=O)(=O)c3ccc(NC(C)=O)cc3)cc2)c1C | -21.0 | . | -0.7% | . | ? | 8.91µM*
CCN1CCN(CC(O)COCc2ccccc2)CC1 (stereo not drawn) | 10.9 | 23.5% | 7.2% | 4.1% | -4.0% | 15.1%
COc1ccc(/C=N/Nc2nc(N3CCCC3)nc(N3CCCC3)n2)c(OC)c1OC | 8.1 | ? | -11.5% | 0.6% | -29.2% | ?
CCCOc1ccc(CNC(=O)CCCn2nc(C)c3sc4ccccc4c3c2=O)cc1 | -8.2 | ? | . | ? | -4.2% | .
Cc1c(NC(=O)CSc2ncnc3ccccc23)c(=O)n(-c2ccccc2)n1C | 11.2 | -12.6% | 0.1% | -2.3% | -18.8% | 14.5%
O=C(Nc1ccc(NC(=S)NC(=O)c2cccs2)cc1)c1ccco1 | -86.8* | ? | 0.4% | -7.8%[46.1 µM] | -11.9% | -22.8%
COc1cc(CCC(=O)Nc2ccc(C)c(S(=O)(=O)N(C)C)c2)cc(OC)c1OC | -4.5 | ? | -7.2% | ? | 28.2µM* | ?
O=C(/C=C\Nc1ccc2c(c1)OCO2)c1ccccn1 | -80.9* | ? | -16.9% | 0.447µM* | 2µM* | 14.5%
COCCN1C(=O)CC[C@@]23C1=NC(C(=O)OC)=C(C(=O)OC)[C@@H]2N(Cc1ccccc1)c1ccccc13 | . | -8.8%[14.2 µM] | . | . | . | .
COc1ccccc1Cn1c(=O)c2ccccc2n2c(Sc3ncnc4sccc34)nnc12 | ? | ? | -4.0% | ? | ? | 10µM*
CC(C)(CO)NC(=O)c1cnn(-c2ncc3c(n2)-c2ccccc2CC3)c1C1CC1 | . | . | . | . | 41.3% | .
CC(C)(C)c1cc(C(=O)/C=C/c2ccc(C(=O)O)cc2)cc(C(C)(C)C)c1 | . | . | . | . | 25.1µM* | .
COc1cc2c(C(=O)N3CCOCC3)c(CSc3ccccc3)n(C)c2cc1Br | -9.5 | ? | -2.9% | ? | ? | 10µM*
N#C/C(=C\C=C\c1ccccc1[N+](=O)[O-])C(=O)NCc1ccccc1 | -98.4* | ? | -3.9% | 10µM* | -39.0% | 31.6µM*

Screening data from PubChem.
